# Assay results from the supplement of paper PMC9492666.
# Structures can show the parent of a compound that is named as a salt.
# Key:
# Details in all cases: 72 h
# HCC1937 [1] = assay: relative cell viability, compound alone, vs DMSO (fraction of DMSO control); higher = less growth inhibition
# MDA-MB-231 [2] = assay: as above
# HCC1937 [3] = assay: relative cell viability, compound + erastin, vs DMSO (fraction of DMSO control); higher = less growth inhibition
# MDA-MB-231 [4] = assay: as above
# HCC1937 [5] = assay: relative cell viability, compound + RSL3, vs DMSO (fraction of DMSO control); higher = less growth inhibition
# MDA-MB-231 [6] = assay: as above
# 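Throughout, for relative cell viability, compound + RSL3, vs DMSO: breast cancer cell viability read out with the CCK-8 kit after co-treatment of each compound with the ferroptosis inducer RSL3.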
# 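Throughout, for relative cell viability, compound + erastin, vs DMSO: viability read by CCK-8 kit in 96-well plates, part of a combination screen pairing lipid-metabolism-targeting compounds with erastin.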
# 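Throughout, for relative cell viability, compound alone, vs DMSO: viability read out with the CCK-8 kit in 96-well plates, screening a set of 303 compounds acting on lipid metabolism targets.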
smiles,measurement,setting,value
CC(C)=CCC[C@](C)(O)[C@H]1CC[C@]2(C)[C@@H]1[C@H](O)C[C@@H]1[C@@]3(C)CC[C@H](O)C(C)(C)[C@@H]3[C@@H](O[C@@H]3O[C@H](CO)[C@@H](O)[C@H](O)[C@H]3O)C[C@]12C [Ginsenoside Rh1],relative cell viability,HCC1937 [1],1.09
same,relative cell viability,MDA-MB-231 [2],1.03
CCc1c(C(=O)C(N)=O)c2c(OCC(=O)O)cccc2n1Cc1ccccc1 [Varespladib],relative cell viability,HCC1937 [1],0.797
same,relative cell viability,MDA-MB-231 [2],0.842
CC(C)(C)N1C(=O)C(Nc2ccc(N3CCCCC3)cc2)=C(c2ccccc2)S1(=O)=O + CCOc1ccccc1-n1c(C(C)N2CCN(C(=O)COc3ccc(Cl)cc3)CC2)nc2ccccc2c1=O [erastin],relative cell viability,HCC1937 [3],0.678
same,relative cell viability,MDA-MB-231 [4],0.797
C[C@@H]1C(=O)O[C@H]2[C@H](O)[C@@]34O[C@@H]5OC(=O)[C@H](O)[C@@]56[C@H](C(C)(C)C)[C@H](O)C(OC3=O)[C@]64[C@@]12O (stereo partly specified) [Ginkgolide C] + COC(=O)c1ccc([C@H]2c3[nH]c4ccccc4c3C[C@H](C(=O)OC)N2C(=O)CCl)cc1 [RSL3],relative cell viability,HCC1937 [5],0.699
same,relative cell viability,MDA-MB-231 [6],0.692
COc1ccc(CN2CCNCC2)c(OC)c1OC [Trimetazidine dihydrochloride] + COC(=O)c1ccc([C@H]2c3[nH]c4ccccc4c3C[C@H](C(=O)OC)N2C(=O)CCl)cc1 [RSL3],relative cell viability,HCC1937 [5],0.782
same,relative cell viability,MDA-MB-231 [6],0.607
O=C(Oc1ccc([N+](=O)[O-])cc1)N1CCC(C(O)(c2ccc3c(c2)OCO3)c2ccc3c(c2)OCO3)CC1 + COC(=O)c1ccc([C@H]2c3[nH]c4ccccc4c3C[C@H](C(=O)OC)N2C(=O)CCl)cc1 [RSL3],relative cell viability,HCC1937 [5],0.483
same,relative cell viability,MDA-MB-231 [6],0.618
O=C1C=CC[C@@H]2[C@H]3CCCN4CCC[C@@H](CN12)[C@@H]34 [Sophocarpine],relative cell viability,HCC1937 [1],0.762
same,relative cell viability,MDA-MB-231 [2],0.906
NNC(=O)c1nn(Cc2ccc(Cl)cc2Cl)c2ccccc12 [Adjudin] + COC(=O)c1ccc([C@H]2c3[nH]c4ccccc4c3C[C@H](C(=O)OC)N2C(=O)CCl)cc1 [RSL3],relative cell viability,HCC1937 [5],0.557
same,relative cell viability,MDA-MB-231 [6],0.45
C[C@@H]1C(=O)O[C@H]2[C@H](O)[C@@]34O[C@@H]5OC(=O)[C@H](O)[C@@]56[C@H](C(C)(C)C)[C@H](O)C(OC3=O)[C@]64[C@@]12O (stereo partly specified) [Ginkgolide C],relative cell viability,HCC1937 [1],1.15
same,relative cell viability,MDA-MB-231 [2],1.08
O=C(Oc1ccc([N+](=O)[O-])cc1)N1CCN(Cc2cccc(Oc3ccccc3)c2)CC1,relative cell viability,HCC1937 [1],0.79
same,relative cell viability,MDA-MB-231 [2],0.782
NNC(=O)c1nn(Cc2ccc(Cl)cc2Cl)c2ccccc12 [Adjudin],relative cell viability,HCC1937 [1],0.767
same,relative cell viability,MDA-MB-231 [2],0.757
O=C(NCCN1CCC2(CC1)C(=O)NCN2c1ccccc1)c1ccc2ccccc2c1 + COC(=O)c1ccc([C@H]2c3[nH]c4ccccc4c3C[C@H](C(=O)OC)N2C(=O)CCl)cc1 [RSL3],relative cell viability,HCC1937 [5],0.229
same,relative cell viability,MDA-MB-231 [6],0.51
O=C(Oc1ccc([N+](=O)[O-])cc1)N1CCN(Cc2cccc(Oc3ccccc3)c2)CC1 + COC(=O)c1ccc([C@H]2c3[nH]c4ccccc4c3C[C@H](C(=O)OC)N2C(=O)CCl)cc1 [RSL3],relative cell viability,HCC1937 [5],0.673
same,relative cell viability,MDA-MB-231 [6],0.473
Cc1cc(SCc2sc(-c3ccc(C(F)(F)F)c(F)c3)nc2C)ccc1OCC(=O)O,relative cell viability,HCC1937 [1],1.21
same,relative cell viability,MDA-MB-231 [2],0.892
CCc1c(C(=O)C(N)=O)c2c(OCC(=O)O)cccc2n1Cc1ccccc1 [Varespladib] + COC(=O)c1ccc([C@H]2c3[nH]c4ccccc4c3C[C@H](C(=O)OC)N2C(=O)CCl)cc1 [RSL3],relative cell viability,HCC1937 [5],0.449
same,relative cell viability,MDA-MB-231 [6],0.574
CC(C)=CCC[C@](C)(O)[C@H]1CC[C@]2(C)[C@@H]1[C@H](O)C[C@@H]1[C@@]3(C)CC[C@H](O)C(C)(C)[C@@H]3[C@@H](O[C@@H]3O[C@H](CO)[C@@H](O)[C@H](O)[C@H]3O)C[C@]12C [Ginsenoside Rh1] + CCOc1ccccc1-n1c(C(C)N2CCN(C(=O)COc3ccc(Cl)cc3)CC2)nc2ccccc2c1=O [erastin],relative cell viability,HCC1937 [3],0.679
same,relative cell viability,MDA-MB-231 [4],0.663
C[C@@]12C[C@@H](c3ccoc3)OC(=O)[C@@H]1CC[C@]1(C)[C@H]2[C@@H]2C=C[C@@]1(O)C(=O)O2 [Columbin],relative cell viability,HCC1937 [1],0.968
same,relative cell viability,MDA-MB-231 [2],1.06
C[C@]12CC[C@@H](O)C[C@@H]1CC[C@@H]1[C@@H]2CC[C@]2(C)C(=O)CC[C@@H]12 [Androsterone] + COC(=O)c1ccc([C@H]2c3[nH]c4ccccc4c3C[C@H](C(=O)OC)N2C(=O)CCl)cc1 [RSL3],relative cell viability,HCC1937 [5],0.919
same,relative cell viability,MDA-MB-231 [6],0.658
CC(C)(Oc1ccc(C(=O)c2ccc(Cl)cc2)cc1)C(=O)O [Choline Fenofibrate] + CCOc1ccccc1-n1c(C(C)N2CCN(C(=O)COc3ccc(Cl)cc3)CC2)nc2ccccc2c1=O [erastin],relative cell viability,HCC1937 [3],0.848
same,relative cell viability,MDA-MB-231 [4],0.662
Cc1ccc(C)c(OCCCC(C)(C)C(=O)O)c1 [Gemfibrozil] + CCOc1ccccc1-n1c(C(C)N2CCN(C(=O)COc3ccc(Cl)cc3)CC2)nc2ccccc2c1=O [erastin],relative cell viability,HCC1937 [3],0.688
same,relative cell viability,MDA-MB-231 [4],0.941
C/C=C(\CC[C@@H](C)[C@H]1CC[C@H]2[C@@H]3CC=C4C[C@@H](O)CC[C@]4(C)[C@H]3CC[C@]12C)C(C)C [Fucosterol] + CCOc1ccccc1-n1c(C(C)N2CCN(C(=O)COc3ccc(Cl)cc3)CC2)nc2ccccc2c1=O [erastin],relative cell viability,HCC1937 [3],0.685
same,relative cell viability,MDA-MB-231 [4],0.881
CCN(CC)Cc1ccc(C(=O)N(CCc2ccccc2OC)[C@@H]2CCNC2)cc1 + CCOc1ccccc1-n1c(C(C)N2CCN(C(=O)COc3ccc(Cl)cc3)CC2)nc2ccccc2c1=O [erastin],relative cell viability,HCC1937 [3],0.872
same,relative cell viability,MDA-MB-231 [4],0.726
C[C@@H]1O[C@@H](O[C@H]2[C@H](Oc3cc(O)c4c(c3)O[C@H](c3ccc(O)cc3)CC4=O)O[C@H](CO)[C@@H](O)[C@@H]2O)[C@H](O)[C@H](O)[C@H]1O [Naringin] + CCOc1ccccc1-n1c(C(C)N2CCN(C(=O)COc3ccc(Cl)cc3)CC2)nc2ccccc2c1=O [erastin],relative cell viability,HCC1937 [3],0.902
same,relative cell viability,MDA-MB-231 [4],0.632
CC(C)(CCCCCC(O)CCCCCC(C)(C)C(=O)O)C(=O)O + CCOc1ccccc1-n1c(C(C)N2CCN(C(=O)COc3ccc(Cl)cc3)CC2)nc2ccccc2c1=O [erastin],relative cell viability,HCC1937 [3],0.421
same,relative cell viability,MDA-MB-231 [4],0.405
COc1ccc(-n2c(SCCCN3C(=O)c4cccc5cccc(c45)C3=O)nnc2-c2ccncc2)cc1 + CCOc1ccccc1-n1c(C(C)N2CCN(C(=O)COc3ccc(Cl)cc3)CC2)nc2ccccc2c1=O [erastin],relative cell viability,HCC1937 [3],0.437
same,relative cell viability,MDA-MB-231 [4],0.658
CCCCC[C@H](O)CC(=O)CCc1ccc(O)c(OC)c1 [6-Gingerol] + CCOc1ccccc1-n1c(C(C)N2CCN(C(=O)COc3ccc(Cl)cc3)CC2)nc2ccccc2c1=O [erastin],relative cell viability,HCC1937 [3],0.444
same,relative cell viability,MDA-MB-231 [4],0.693
O=c1oc2ccccc2cc1O [3-Hydroxycoumarin] + CCOc1ccccc1-n1c(C(C)N2CCN(C(=O)COc3ccc(Cl)cc3)CC2)nc2ccccc2c1=O [erastin],relative cell viability,HCC1937 [3],0.61
same,relative cell viability,MDA-MB-231 [4],0.741
O=C(NC1CCN(CCCCC2(C(=O)NCC(F)(F)F)c3ccccc3-c3ccccc32)CC1)c1ccccc1-c1ccc(C(F)(F)F)cc1 [Lomitapide] + CCOc1ccccc1-n1c(C(C)N2CCN(C(=O)COc3ccc(Cl)cc3)CC2)nc2ccccc2c1=O [erastin],relative cell viability,HCC1937 [3],0.201
same,relative cell viability,MDA-MB-231 [4],0.436
O=C(ON1C(=O)CCC1=O)N1CCN(C(c2ccc(Cl)cc2)c2ccc(Cl)cc2)CC1 [Cravatt Reagent] + CCOc1ccccc1-n1c(C(C)N2CCN(C(=O)COc3ccc(Cl)cc3)CC2)nc2ccccc2c1=O [erastin],relative cell viability,HCC1937 [3],0.886
same,relative cell viability,MDA-MB-231 [4],0.772
O=C(O)/C=C/c1ccc(O)c(O)c1 [Caffeic Acid] + CCOc1ccccc1-n1c(C(C)N2CCN(C(=O)COc3ccc(Cl)cc3)CC2)nc2ccccc2c1=O [erastin],relative cell viability,HCC1937 [3],0.777
same,relative cell viability,MDA-MB-231 [4],0.979
N#Cc1c(O)c2c(-c3ccc(-c4ccccc4O)cc3)csc2[nH]c1=O + CCOc1ccccc1-n1c(C(C)N2CCN(C(=O)COc3ccc(Cl)cc3)CC2)nc2ccccc2c1=O [erastin],relative cell viability,HCC1937 [3],0.521
same,relative cell viability,MDA-MB-231 [4],0.51
CC(C)[C@H]1CC[C@H](C(=O)N[C@H](Cc2ccccc2)C(=O)O)CC1 [Nateglinide] + CCOc1ccccc1-n1c(C(C)N2CCN(C(=O)COc3ccc(Cl)cc3)CC2)nc2ccccc2c1=O [erastin],relative cell viability,HCC1937 [3],0.666
same,relative cell viability,MDA-MB-231 [4],0.734
CCc1c(-c2ccccc2)c(-c2ccccc2)nn1-c1ccccc1-c1cccc(OCC(=O)O)c1 + CCOc1ccccc1-n1c(C(C)N2CCN(C(=O)COc3ccc(Cl)cc3)CC2)nc2ccccc2c1=O [erastin],relative cell viability,HCC1937 [3],0.84
same,relative cell viability,MDA-MB-231 [4],0.861
CCc1ccc(CCOc2ccc(CC3SC(=O)NC3=O)cc2)nc1 (stereo unspecified) [Pioglitazone] + CCOc1ccccc1-n1c(C(C)N2CCN(C(=O)COc3ccc(Cl)cc3)CC2)nc2ccccc2c1=O [erastin],relative cell viability,HCC1937 [3],0.803
same,relative cell viability,MDA-MB-231 [4],0.551
CC(=O)c1c(C)cc2cccc(O)c2c1O [Nepodin] + CCOc1ccccc1-n1c(C(C)N2CCN(C(=O)COc3ccc(Cl)cc3)CC2)nc2ccccc2c1=O [erastin],relative cell viability,HCC1937 [3],0.7
same,relative cell viability,MDA-MB-231 [4],0.766
O=C(OC(C(F)(F)F)C(F)(F)F)N1CCN(Cc2ccc(C(F)(F)F)cc2N2CCCC2)CC1 + CCOc1ccccc1-n1c(C(C)N2CCN(C(=O)COc3ccc(Cl)cc3)CC2)nc2ccccc2c1=O [erastin],relative cell viability,HCC1937 [3],0.583
same,relative cell viability,MDA-MB-231 [4],0.74
CCC(C)(Oc1ccc(C2(c3ccc(OC(C)(CC)C(=O)O)cc3)CCCCC2)cc1)C(=O)O (stereo unspecified) [Clinofibrate] + CCOc1ccccc1-n1c(C(C)N2CCN(C(=O)COc3ccc(Cl)cc3)CC2)nc2ccccc2c1=O [erastin],relative cell viability,HCC1937 [3],0.544
same,relative cell viability,MDA-MB-231 [4],0.325
CCC(=O)O[C@]1(C(=O)SCF)[C@H](C)C[C@H]2[C@@H]3C[C@H](F)C4=CC(=O)C=C[C@]4(C)[C@@]3(F)[C@@H](O)C[C@@]21C [Fluticasone propionate] + CCOc1ccccc1-n1c(C(C)N2CCN(C(=O)COc3ccc(Cl)cc3)CC2)nc2ccccc2c1=O [erastin],relative cell viability,HCC1937 [3],0.967
same,relative cell viability,MDA-MB-231 [4],0.545
